From PubChem BioAssay (NCI) come the findings set out here.

Compounds without any hit were thinned out: in the full panel of roughly 83,000, 20% have a hit.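 A percent growth of 40 corresponds to 60% growth inhibition; 0 means no net growth; -100 means all cells died. Active threshold: below 10.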 Unmarked numbers belong to inactive results. Active and inactive are the calls of the source.

What all share (assay): NCI-60 one-dose screen, 48 h (100 = growth as untreated, 0 = no growth, -100 = all killed)
Test [1] concerns HCT-15 colon. As to conditions: 10 µM unless noted.
The test system of test [2] is HT29 colon. As to conditions: 10 µM unless noted.
For test [3], the system named is SNB-75 CNS. The following applies: 10 µM unless noted.
For test [4], the system named is SNB-19 CNS. The following applies: 10 µM unless noted.
Test [5] deals with U251 CNS. As to conditions: 10 µM unless noted.
In test [6] the test system is PC-3 prostate. As to conditions: 10 µM unless noted.
Test [7] deals with SK-MEL-5 melanoma. The following applies: 10 µM unless noted.
In test [8] the test system is UACC-62 melanoma. The following applies: 10 µM unless noted.
The test system of test [9] is LOX IMVI melanoma. The following applies: 10 µM.
Test [10] deals with SK-MEL-28 melanoma. The following applies: 10 µM unless noted.
For test [11], the system named is SK-MEL-2 melanoma. As to conditions: 10 µM unless noted.
In test [12] the test system is EKVX NSCLC. As to conditions: 10 µM unless noted.
The test system of test [13] is SN12C renal. The following applies: 10 µM unless noted.
In test [14] the test system is UO-31 renal. As to conditions: 10 µM unless noted.
Test [15] has as its system TK-10 renal. As to conditions: 10 µM unless noted.
For test [16], the system named is ACHN renal. As to conditions: 10 µM unless noted.
The test system of test [17] is CAKI-1 renal. As to conditions: 10 µM unless noted.
Test [18] has as its system A498 renal. As to conditions: 10 µM unless noted.
Test [19] concerns CCRF-CEM leukemia. As to conditions: 10 µM unless noted.
Test [20] relates to MOLT-4 leukemia. The following applies: 10 µM unless noted.

With `COc1cc2oc(-c3cccc(C(=O)Nc4ccc(Cl)cc4)c3)cc(=O)c2c(OCC(=O)N[C@@H](Cc2ccccc2)C(=O)O)c1OC`, the growth in [1] was 112%; in test [2], 112%; in test [3] it was 112%; in test [4], 98.2%; in test [5], 109%; in test [6], 97.5%. Also, the growth in test [7] is 96.1%; in test [8], 97.8%; in test [9], 83.4%; in test [10], 95.5%; in [11], 116%; in test [12] it was 107%. Besides, the growth was 105% in [13]; 90.8% in test [14]; 134% in [15]; 97.2% in test [16]; 91.2% in test [17]; 102% in test [18]. Further, the values for the growth in test [19] and in [20] were 98.9% and 110%, respectively.
Take `O=C(c1ccccc1)c1ccc2nc(-c3ccc(F)cc3)[nH]c2c1`: the growth in test [1] was 23.4%; in [2], 63.6%; in [3], 82%; in test [4], 75.2%; in test [5], -26.5% (active); in test [6] it was 56.4%. Besides, the growth in test [7] is 60.2%; in test [8], 43.2%; in test [9], 14.3%; in [10] it was 63.3%; in test [11], 62.4%; in [12], 80.9%. The growth in [13] was 30.5%; in test [14], 91.1%; in test [15], 104%; in [16], 57.1%; in test [17] it was 40.9%; in test [18] it was 90.7%. The growth was 15.7% in test [19] and 27.6% in [20].
`C#CCOc1ccc(/C=N/Nc2nc(-c3cc4cc(Br)ccc4oc3=O)cs2)cc1OC`: the growth in test [1] is 85.4%; in test [2], 36.1%; in test [3], 84.5%; in [4], 49.6%; in test [5], 12.5%; in test [6] it was 74.2%. For the same compound, the growth was 87.1% in test [7]; 57.5% in [8]; 49.5% in test [9]; 78.2% in test [10]; 105% in test [11]; 78.9% in test [12]. Also, the growth was 72.8% in test [13]; 89.7% in [14]; 102% in [15]; 71% in [16]; 67.9% in test [17]; 50.1% in test [18]. Besides, the growth is 100% in [19] and 92.8% in test [20].
Regarding `CCN(CC)c1ccc(/C=N/Nc2nc(-c3ccc(Br)cc3)cs2)c(O)c1`, the growth was 11.5% in test [1]; 56.3% in [2]; 77.4% in test [3]; 107% in test [4]; 81.7% in test [5]; 85.2% in test [6]. Further, the growth in test [7] was 77.2%; in [8], 77.4%; in test [9] it was -57.5% (active); in test [10] it was 86.2%; in test [11] it was 94.6%; in [12], 90.9%. Besides, the growth in test [13] was 23.1%; in test [14] it was 65.4%; in test [15] it was 96.5%; in [16], 76.1%; in test [17], 55.1%; in test [18], 102%. In addition, the growth in [19] is 1.36% (active); in test [20], 12.3%.
Take `O=c1oc2ccccc2cc1-c1csc(N=Nc2c(O)[nH]c3ccc(Cl)cc23)n1`: the growth in [1] is 98.8%; in test [2], 107%; in test [3], 98.1%; in test [4], 89.7%; in test [5] it was 101%; in test [6], 108%. Besides, the growth is 98.7% in test [7]; 92% in [8]; 100% in test [9]; 109% in test [10]; 112% in test [11]; 100% in test [12]. The growth is 97.9% in [13]; 97.7% in test [14]; 109% in test [15]; 110% in [16]; 106% in [17]; 98.6% in test [18]. Besides, the figures for the growth in [19] and in [20] were 103% and 109%, respectively.
In the case of `Cc1ccc(-c2nc(Nc3ccccc3S(N)(=O)=O)c3ccccc3n2)cc1`, the growth in [1] was 40.1%; in [2], 95%; in test [3], 91%; in test [4] it was 89%; in test [5], 57.5%; in test [6], 64.4%. Besides, the growth is 87% in [7]; 70.7% in [8]; 9.36% (active) in [9]; 107% in [10]; 102% in test [11]; 74.1% in test [12]. In addition, the growth in test [13] is 51.8%; in [14], 50.4%; in test [15], 151%; in test [16] it was 74%; in test [17], 78%; in test [18], 118%. The growth was 76.1% in test [19] and 78.5% in [20].
On to `Cn1cc(-c2cc(N)n3nc(-c4cn(C)c5ccc(Cl)cc45)cc3n2)c2ccccc21`, for which the growth in test [1] was 100%; in [2], 105%; in test [3], 89%; in [4], 108%; in [5], 103%; in [6] it was 110%. The growth in test [7] was 98.5%; in [8] it was 98.2%; in test [9], 110%; in test [10] it was 97.4%; in test [11], 114%; in test [12] it was 104%. Besides, the growth in [13] was 108%; in test [14], 107%; in test [15], 79.3%; in [16] it was 100%; in [17], 95.4%; in [18] it was 101%. Moreover, the growth in test [19] was 115%; in [20], 104%.
